# Results taken from PubChem BioAssay (NCATS).
# Results filed as inconclusive are left out. Unmarked numbers belong to inactive results. The source made the active and inactive calls. Calls follow the shape of the dose curve; as a rule, active = well fitted cell-killing curve with a large enough effect; inconclusive = small, poorly fitted or top-dose-only effect, or effect the other way; inactive = no such curve, though single readings can be large or run the other way.
# Experiment: Viability qHTS for spleen associated tyrosine kinase inhibitor (SYKi) drug resistant MV4-11 cells (AID 1963824); also: nearly all actives have a fitted effect of over 35% in size
# Conditions: SYKi-resistant MV4-11 viability, CellTiter-Glo, 72 h; series mostly up to 45 µM; viability, % of control: at the top concentration
# Method in brief: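 CellTiter-Glo luminescence, read 10 min after reagent addition, reports viability after a 72 hr compound exposure. Cells are an MV4-11 line made resistant to SYK inhibition, seeded at 500 per well onto compound-containing plates.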
# Potency is read from the fitted curve at half-maximal effect.
SMILES,Potency,"viability, % of control"
O=C(O)c1ccc(NC(=O)[C@H](CC2CCCC2)n2cnc(C(F)(F)F)c2)nc1,2.91 µM (active),
C[C@@H](Oc1cc(-n2cnc3ccc(OC4CCN(C)CC4)cc32)sc1C(N)=O)c1ccccc1Cl,0.013 µM (active),
Cc1cc(Nc2nc(-c3ccccc3)nc3ccccc23)n[nH]1,0.366 µM (active),
CONC(=O)c1ccccc1Nc1cc(Nc2cc(C)nn2C(C)C)ncc1Cl,13.2 µM (active),
CCC[C@@H]1O[C@@H]2C[C@H]3[C@@H]4CCC5=CC(=O)C=C[C@]5(C)[C@H]4[C@@H](O)C[C@]3(C)[C@]2(C(=O)CO)O1,8.2 µM (active),
Nc1cccc(CNC(=O)c2ccc(Oc3ccc(OCc4cccc(F)c4)cc3)nc2)c1,16.4 µM (active),
O=C1CCCC2=C1C(c1ncccc1Br)N=C(Nc1nc3ccccc3o1)N2 (stereo not given),2.59 µM (active),
C=C1CC2C3(C)C(O)CC(=O)C(C)(C)C3C(O)C(OC(C)=O)C2(C)C2C(=O)OC(C)(C(=O)OC)C(=O)C12C (stereo not given),6.32 µM (active),
CCC(C)C(=O)OC[C@H]1O[C@H](O[C@H]2O[C@H](CO)[C@@H](O)[C@H](O)[C@H]2O)[C@H](O)[C@@H](O)[C@@H]1O (stereo not given in full),,98% [at 17.3 µM]
CCCSc1nc(N[C@@H]2C[C@H]2c2ccc(F)c(F)c2)c2nnn([C@@H]3C[C@H](OCCO)[C@@H](O)[C@H]3O)c2n1,23.1 µM (active),
COc1nnc2ccc(N3CCC(c4ccc(OCCN5CCN(C)C(=O)[C@H]5C)cc4)CC3)nn12,0.0372 µM (active),
COc1cccc(C(=O)NCCNc2nc3cc(C)cc(C)c3cc2C#N)c1,,90.8%
C[C@H](C(=O)NC1CCCC1)N(C(=O)Cn1nnc(-c2ccc3c(c2)OCO3)n1)C1CCCCC1,2.91 µM (active),
C=CCCN1CCC2(CC1)CN(C(=O)c1c(F)cccc1F)c1ccc(Cl)cc12,10.3 µM (active),
CC(Cc1cccc(C(F)(F)F)c1)NCCOC(=O)c1ccccc1 (stereo not given),,85.5%
C[C@@H]1O[C@@H](O[C@H]2[C@H](OC(=O)[C@]34CCC(C)(C)C[C@H]3C3=CCC5[C@@]6(C)CC[C@H](O[C@@H]7O[C@H](C(=O)O)[C@@H](O)[C@H](O)[C@H]7O[C@@H]7O[C@H](CO)[C@H](O)[C@H](O)[C@H]7O)[C@@](C)(C=O)C6CC[C@@]5(C)[C@]3(C)C[C@H]4O)O[C@H](C)[C@H](O[C@@H]3O[C@H](C)[C@H](O)[C@H](O)[C@H]3O)[C@@H]2O)[C@H](O)[C@H](O)[C@H]1O[C@@H]1OC[C@@H](O)[C@H](O[C@@H]2O[C@H](CO)[C@@H](O)[C@H](O)[C@H]2O)[C@H]1O (stereo not given in full),,5.67% [at 4.97 µM]
COc1ccc(S(=O)(=O)Nc2c(C)cc(C)cc2C)cc1,20.6 µM (active),
C=C1CCC2[C@](C)(CO)CCC[C@@]2(C)[C@@H]1CCC1=CCOC1=O (stereo not given in full),7.18 µM (active),
CC(=O)OC1C(OC(=O)c2ccccc2)C2C(C)(C)CCC(OC(C)=O)C2(C)C23CCC(C)(C2)C(=O)CC13 (stereo not given),10 µM (active),
Nc1nc2cc(-c3ccc4ncc(C(=O)N5CCOCC5)n4c3)ccc2o1,10.5 µM (active),

SMILES,Potency,"viability, % of control"
O=C(/C=C/c1ccc(O)cc1)OC[C@@]1(O)C=C[C@@H]2C(C(=O)O)=CO[C@@H](O[C@@H]3O[C@H](CO)[C@@H](O)[C@H](O)[C@H]3O)[C@@H]21,,89.7% [at 17.3 µM]
O=C1NC(=O)/C(=C\c2ccc(-c3ccc(F)cc3O)o2)S1,11.6 µM (active),
C[C@@H]1O[C@@H](O[C@H]2[C@H](O)[C@@H](O[C@@H]3O[C@H](CO)[C@@H](O)[C@H](O[C@@H]4O[C@H](CO)[C@@H](O)[C@H](O)[C@H]4O)[C@H]3O)[C@H](O[C@H]3CC[C@@]4(C)C(=CC[C@@H]5C4CC[C@@]4(C)C5C[C@@H]5OC6(CC[C@@](C)(CO[C@@H]7O[C@H](CO)[C@@H](O)[C@H](O)[C@H]7O)O6)[C@@H](C)[C@@H]54)C3)O[C@@H]2CO)[C@H](O)[C@H](O)[C@H]1O (stereo not given in full),,94.3% [at 9.25 µM]
C=C1C(=O)OC2CC(COC(=O)C(C)C)=C(C(C)CCCOC(C)=O)[C@@H](OC(C)=O)C12 (stereo not given in full),8.93 µM (active),
CC1(C)CC[C@]2(C(=O)O)CC[C@]3(C)C(=CCC4[C@@]5(C)CC[C@H](O[C@@H]6O[C@H](C(=O)O)[C@@H](O[C@@H]7OC[C@@H](O)[C@H](O)[C@H]7O)[C@H](O)[C@H]6O)C(C)(C)C5CC[C@]43C)C2C1O (stereo not given in full),,94.3% [at 17.3 µM]
CC(C)=C/C=C\[C@H](C)[C@H]1CC[C@]2(C)C[C@@H]3C(C)=CC(=O)C3/C(CO)=C\C[C@@H]12 (stereo not given in full),14.3 µM (active),
CC(C)CC(=O)OC1OC=C(CO[C@@H]2O[C@H](CO)[C@@H](O)[C@H](O)[C@H]2O)C2CC(O)C(O)(CO)C12 (stereo not given in full),,83% [at 17.3 µM]
O=C(Nc1cccc([N+](=O)[O-])c1)c1cccc(S(=O)(=O)N2CCCCCC2)c1,6.51 µM (active),
CC1=C2CC3OC3(C)CCC3OC3(C)CC2OC1=O (stereo not given),3.66 µM (active),
O=C1c2ccccc2-c2c(NCCc3ccccc3)c(=O)[nH]c3cccc1c23,23.1 µM (active),
Cn1c(=O)c2c(ncn2Cc2ccc(C(C)(C)C)cc2)n(C)c1=O,1.16 µM (active),
COc1ccc(F)cc1-c1cc(NC(=O)[C@@H]2CCCNC2)ncc1Cl,0.103 µM (active),
CC1=C2C[C@H]3OC(=O)[C@H](O)[C@@]4(O)[C@@H](C)[C@@H](O)[C@H](O)C([C@@]2(C)[C@H](O)[C@@H](O)C1)[C@@]34C (stereo not given in full),14.3 µM (active),
O=C1/C(=C/c2ccc(O)c(O)c2)Oc2ccccc21,0.517 µM (active),
CCCCCCCCCCCCOCCOCCOCCOCCOCCOCCOCCOCCOCCO,5.96 µM (active),
CNCCC(c1cccs1)c1ccc(O)c2ccccc12 (stereo not given),14.6 µM (active),
C=C1C(OC2OC(CO)C(O)C(O)C2O)CC2C(C)(C)C(O)CCC2(C)C1CC/C(C)=C\COC(=O)CC(=O)O (stereo not given),5.44 µM (active),
CN(C)CC/C=C1\c2ccccc2Sc2ccc(Cl)cc21,15 µM (active),
O=C1Nc2ccccc2C(O)(c2ccccc2)C1O (stereo not given),,53.4%
COc1cc(NC(=O)c2cc(C3CC3)on2)c(OC)cc1Cl,,78.5%
